For assay [1], the system named is PRMT1 (protein arginine N-methyltransferase 1). Put plainly: PRMT1 binders on small-molecule microarrays, primary screen, biochemical, small-molecule microarray, 635 nm fluorescence (AID 1088).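 Also: binding of Prmt1 protein to compounds spotted on small-molecule microarray slides.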 The following applies: small-molecule microarray binding, higher = more signal.
Assay [2] can be described thus: yeast growth modulation, basal conditions, primary screen, YJM789 clinical isolate, OD600, 24 h (AID 1089).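 Also: growth of clinical yeast isolate S. cerevisiae YJM 789 seeded 1000 cells per well; test concentration not given here.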 The following applies: S. cerevisiae YJM789 growth, higher = more signal, called active from +8 up or from −8 down.
Assay [3] can be described thus: fission yeast growth modulation, primary screen, strain 972, OD600, 24 h, no modulator (AID 1090).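 Also: basal condition with compound alone and no growth modifier present; test concentration not given here.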 The following applies: S. pombe 972 growth, higher = more signal, called active from +8 up or from −8 down.
Assay [4] is described as follows: S. cerevisiae growth modulation with rapamycin, primary screen, strain BY4716, OD600, 96 h (AID 1091). Also: test concentration not given here. The settings on record: higher = more signal, called active from +8 up or from −8 down.
Assay [5] deals with Torsin-1A-interacting protein 2 (Homo sapiens) (UniProt Q8NFQ8). Nature of the assay: LULL1 binders on small-molecule microarray, primary screen, cell lysate, human LULL1 lysate, 635/667 nm fluorescence (AID 1092).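 Also: probe is lysate of COS7 cells overexpressing human LULL1; score merges per-feature 667 nm fluorescence with signal-to-noise.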 The following applies: hLULL1 lysate binding, 635 nm fluorescence, higher = more signal.
Chain of Torsin-1A-interacting protein 2 (Homo sapiens) (Q8NFQ8 whole entry, looked up): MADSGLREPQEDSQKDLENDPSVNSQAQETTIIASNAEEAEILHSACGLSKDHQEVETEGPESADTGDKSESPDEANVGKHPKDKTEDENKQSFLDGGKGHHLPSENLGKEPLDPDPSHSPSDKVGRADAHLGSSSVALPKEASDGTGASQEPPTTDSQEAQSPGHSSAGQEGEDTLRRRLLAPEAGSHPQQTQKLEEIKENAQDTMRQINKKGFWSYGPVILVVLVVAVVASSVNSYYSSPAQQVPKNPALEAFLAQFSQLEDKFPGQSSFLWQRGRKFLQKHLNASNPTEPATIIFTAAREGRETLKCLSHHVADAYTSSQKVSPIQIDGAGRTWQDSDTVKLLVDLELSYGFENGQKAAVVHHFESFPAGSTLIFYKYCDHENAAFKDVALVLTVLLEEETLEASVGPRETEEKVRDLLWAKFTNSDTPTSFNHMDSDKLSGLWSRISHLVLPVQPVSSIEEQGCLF
A short description of assay [6]: E. coli growth modulation, two-sided OD650, primary screen, E. coli filamentation project, strain DRC41, 24 h (AID 1093).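 Also: MC1000 strain lacking acrAB efflux and sulA so SOS filamentation is blocked; test concentration not given here.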 The following applies: OD650, 24 h, higher = more signal, called active from +8 up or from −8 down.
Assay [7] in a line: small-molecule microarray binders of probe aLefty2, primary screen, biochemical, biotinylated probe, 635/667 nm fluorescence (AID 1094).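 Also: score merges spot fluorescence near 667 nm with spot signal-to-noise ratio.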 The following applies: higher = more signal.
The test system of assay [8] is Noggin (protein binding on small-molecule microarray). Put plainly: Noggin binders on small-molecule microarray, primary screen, biochemical, 635/667 nm fluorescence (AID 1095).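 Also: score merges 667 nm feature fluorescence with signal to noise over triplicate slides.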 The following applies: 635 nm fluorescence, higher = more signal.
In assay [9] the target is Neurogenic locus notch homolog protein 3 (Homo sapiens) (UniProt Q9UM47). Nature of the assay: NOTCH3 binders on small-molecule microarray, primary screen, biochemical, 635/667 nm fluorescence (AID 1096). The settings on record: NOTCH3 binding, 635 nm fluorescence, higher = more signal.
Chain of Neurogenic locus notch homolog protein 3 (Homo sapiens) (Q9UM47 whole entry, looked up): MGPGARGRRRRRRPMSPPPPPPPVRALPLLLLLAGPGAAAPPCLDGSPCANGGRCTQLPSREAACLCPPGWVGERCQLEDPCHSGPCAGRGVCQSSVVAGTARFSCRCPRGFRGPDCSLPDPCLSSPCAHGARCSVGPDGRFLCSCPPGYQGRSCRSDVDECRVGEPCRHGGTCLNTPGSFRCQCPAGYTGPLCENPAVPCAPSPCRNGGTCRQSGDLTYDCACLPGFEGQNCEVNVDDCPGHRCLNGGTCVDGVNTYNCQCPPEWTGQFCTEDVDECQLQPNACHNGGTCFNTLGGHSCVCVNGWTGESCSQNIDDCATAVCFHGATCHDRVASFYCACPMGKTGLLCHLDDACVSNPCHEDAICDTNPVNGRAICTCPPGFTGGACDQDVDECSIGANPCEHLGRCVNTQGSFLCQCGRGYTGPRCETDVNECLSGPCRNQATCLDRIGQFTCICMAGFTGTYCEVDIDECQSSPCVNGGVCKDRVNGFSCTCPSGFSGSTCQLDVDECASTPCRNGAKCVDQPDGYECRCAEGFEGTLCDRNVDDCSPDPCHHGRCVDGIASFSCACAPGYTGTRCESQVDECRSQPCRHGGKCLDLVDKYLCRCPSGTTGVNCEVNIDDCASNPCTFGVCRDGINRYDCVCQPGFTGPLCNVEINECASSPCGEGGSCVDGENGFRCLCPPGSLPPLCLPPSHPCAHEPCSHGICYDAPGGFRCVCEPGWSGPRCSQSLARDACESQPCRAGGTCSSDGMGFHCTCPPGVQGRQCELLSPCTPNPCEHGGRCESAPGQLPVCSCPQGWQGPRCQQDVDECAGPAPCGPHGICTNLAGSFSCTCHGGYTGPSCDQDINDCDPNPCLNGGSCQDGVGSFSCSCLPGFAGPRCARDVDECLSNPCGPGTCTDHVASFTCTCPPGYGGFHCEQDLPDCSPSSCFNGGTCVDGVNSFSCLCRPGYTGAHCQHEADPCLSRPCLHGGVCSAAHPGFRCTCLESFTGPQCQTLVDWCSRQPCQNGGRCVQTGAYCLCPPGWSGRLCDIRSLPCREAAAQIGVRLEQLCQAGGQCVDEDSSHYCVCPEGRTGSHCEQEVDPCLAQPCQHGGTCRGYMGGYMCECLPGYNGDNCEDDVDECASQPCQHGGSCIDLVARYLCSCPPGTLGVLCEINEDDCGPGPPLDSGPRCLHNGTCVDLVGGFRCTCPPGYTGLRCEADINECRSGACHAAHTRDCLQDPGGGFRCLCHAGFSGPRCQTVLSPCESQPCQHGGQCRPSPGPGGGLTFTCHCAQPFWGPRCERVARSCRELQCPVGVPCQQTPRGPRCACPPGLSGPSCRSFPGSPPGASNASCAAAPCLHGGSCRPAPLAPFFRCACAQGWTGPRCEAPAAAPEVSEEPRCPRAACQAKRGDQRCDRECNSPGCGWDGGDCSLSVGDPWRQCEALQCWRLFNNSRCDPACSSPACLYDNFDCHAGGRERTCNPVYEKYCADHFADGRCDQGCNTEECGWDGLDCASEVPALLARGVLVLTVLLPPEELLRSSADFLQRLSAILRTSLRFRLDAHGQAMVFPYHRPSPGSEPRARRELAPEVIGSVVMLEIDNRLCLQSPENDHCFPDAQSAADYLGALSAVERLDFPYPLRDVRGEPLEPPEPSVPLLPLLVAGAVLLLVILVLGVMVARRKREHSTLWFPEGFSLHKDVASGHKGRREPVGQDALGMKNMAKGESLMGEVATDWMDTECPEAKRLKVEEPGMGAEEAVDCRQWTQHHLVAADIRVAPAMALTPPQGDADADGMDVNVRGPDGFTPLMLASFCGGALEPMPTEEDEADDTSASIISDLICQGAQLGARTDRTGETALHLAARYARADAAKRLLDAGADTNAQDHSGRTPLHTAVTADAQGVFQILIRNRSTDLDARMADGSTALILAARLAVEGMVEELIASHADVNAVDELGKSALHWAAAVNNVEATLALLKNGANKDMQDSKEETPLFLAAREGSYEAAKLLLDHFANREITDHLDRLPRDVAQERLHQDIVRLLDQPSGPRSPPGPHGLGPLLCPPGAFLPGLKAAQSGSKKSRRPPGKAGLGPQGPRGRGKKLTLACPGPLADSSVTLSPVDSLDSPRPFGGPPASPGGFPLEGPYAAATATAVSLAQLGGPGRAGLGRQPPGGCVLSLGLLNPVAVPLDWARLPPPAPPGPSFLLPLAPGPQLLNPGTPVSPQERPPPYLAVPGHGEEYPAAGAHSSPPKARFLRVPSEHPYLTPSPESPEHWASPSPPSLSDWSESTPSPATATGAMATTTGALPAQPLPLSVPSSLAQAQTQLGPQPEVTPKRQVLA
Assay [10] in a line: small-molecule microarray binders of probe aEGFR, primary screen, biochemical, biotinylated probe, 635/667 nm fluorescence (AID 1097).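 Also: probe is a biotinylated anti-EGFR antibody binding compounds printed on slides; score combines fluorescence near 667 nm and signal to noise of each spot.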 The following applies: higher = more signal.
For assay [11], the system named is Plasmodium falciparum Sir2 (PF13_0152, Sir2A). Put plainly: pfSir2 binders on small-molecule microarrays, primary screen, biochemical, small-molecule microarray, 635 nm fluorescence (AID 1098).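 Also: score merges spot fluorescence intensity with its signal-to-noise ratio.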 The following applies: small-molecule microarray binding, fluorescence 635 nm; higher = more signal.
Assay [12] in a line: small-molecule microarray binders of probe aDKK1, primary screen, biochemical, biotinylated probe, 635/667 nm fluorescence (AID 1099).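 Also: score merges 667nm spot fluorescence with signal to noise across triplicate slides; reference of the scale not given here.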 The settings on record: higher = more signal.
Assay [13] is described as follows: small-molecule microarray binders of probe aCHRDL2, primary screen, biochemical, biotinylated probe, 635/667 nm fluorescence (AID 1100). The settings on record: higher = more signal.
A short description of assay [14]: splicing luciferase reporter signal modulators, primary screen, spliceosome inhibition project, cell-based, HEK293, splice +/- reporter (AID 1101).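 Also: HEK293 cells carrying a splicing-competent luciferase reporter gene; test concentration not given here.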 The following applies: luminescence, 24 h, higher = more signal, called active from +8 up or from −8 down. (In general: Reporter assays use an easily measured gene product as a stand-in for the process of interest.)
In assay [15] the target is Fibroblast growth factor 10 (Homo sapiens) (UniProt O15520). Nature of the assay: FGF10 binders on small-molecule microarrays, primary screen, biochemical, small-molecule microarray, 635 nm fluorescence (AID 1102). The following applies: FGF10 binding, fluorescence 635 nm, higher = more signal.
Chain of Fibroblast growth factor 10 (Homo sapiens) (O15520 whole entry, looked up): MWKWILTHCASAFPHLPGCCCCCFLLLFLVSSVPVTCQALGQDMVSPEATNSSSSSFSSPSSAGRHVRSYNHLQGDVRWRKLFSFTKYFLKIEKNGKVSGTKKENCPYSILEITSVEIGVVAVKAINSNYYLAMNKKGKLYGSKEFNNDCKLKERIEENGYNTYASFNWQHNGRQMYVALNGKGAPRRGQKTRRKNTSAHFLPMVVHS
In assay [16] the test system is glycogen synthase kinase-3 (GSK3A per assay name; protocol says GSK3B). Nature of the assay: GSK3 binders on small-molecule microarrays, primary screen, biochemical, small-molecule microarray, 635 nm fluorescence, GSK3A (AID 1103). Also: the record names both GSK3A and GSK3B. The following applies: small-molecule microarray binding, fluorescence 635 nm; higher = more signal.
Assay [17] has as its target Epidermal growth factor receptor (Homo sapiens) (UniProt P00533). Nature of the assay: EGFR binders on small-molecule microarrays, primary screen, biochemical, small-molecule microarray, 635 nm fluorescence (AID 1104).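 Also: score merges 667 nm emission intensity with spot signal to noise over triplicate slides.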 The settings on record: EGFR binding, higher = more signal.
Assay [18] has as its target Follistatin-related protein 3 (Homo sapiens) (UniProt O95633). Nature of the assay: FSTL3 binders on small-molecule microarrays, primary screen, biochemical, small-molecule microarray, 635 nm fluorescence (AID 1105).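 Also: score merges emission near 667 nm and signal to noise per printed spot across three slides.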 The following applies: FSTL3 binding, higher = more signal.
For assay [19], the target named is Dickkopf-related protein 1 (Homo sapiens) (UniProt O94907). Put plainly: DKK1 binders on small-molecule microarrays, primary screen, biochemical, small-molecule microarray, 635 nm fluorescence scan (AID 1106).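 Also: score merges emission near 667 nm with signal to noise over three replicate slides.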 The following applies: DKK1 binding, higher = more signal.
Chain of Dickkopf-related protein 1 (Homo sapiens) (O94907 whole entry, looked up): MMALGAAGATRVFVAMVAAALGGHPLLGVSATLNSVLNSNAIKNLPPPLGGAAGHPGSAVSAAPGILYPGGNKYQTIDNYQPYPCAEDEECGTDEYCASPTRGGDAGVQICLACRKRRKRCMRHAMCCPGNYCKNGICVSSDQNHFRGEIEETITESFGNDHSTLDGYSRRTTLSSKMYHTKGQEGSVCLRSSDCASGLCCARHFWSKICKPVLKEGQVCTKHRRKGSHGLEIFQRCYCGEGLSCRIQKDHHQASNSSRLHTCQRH
For assay [20], the system named is Inhibin beta A chain (activin A). Nature of the assay: INHBA (activin A) binders on microarrays, primary screen, biochemical, small-molecule microarray, 635 nm fluorescence scan (AID 1107).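 Also: mouse activin A protein probed at 4.33 µg/mL on printed slides; score merges bound-protein fluorescence near 667 nm with spot signal-to-noise.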 The settings on record: small-molecule microarray binding, higher = more signal.

Calls of active or inactive are those of the source.

Chain of Epidermal growth factor receptor (Homo sapiens) (P00533 whole entry, looked up): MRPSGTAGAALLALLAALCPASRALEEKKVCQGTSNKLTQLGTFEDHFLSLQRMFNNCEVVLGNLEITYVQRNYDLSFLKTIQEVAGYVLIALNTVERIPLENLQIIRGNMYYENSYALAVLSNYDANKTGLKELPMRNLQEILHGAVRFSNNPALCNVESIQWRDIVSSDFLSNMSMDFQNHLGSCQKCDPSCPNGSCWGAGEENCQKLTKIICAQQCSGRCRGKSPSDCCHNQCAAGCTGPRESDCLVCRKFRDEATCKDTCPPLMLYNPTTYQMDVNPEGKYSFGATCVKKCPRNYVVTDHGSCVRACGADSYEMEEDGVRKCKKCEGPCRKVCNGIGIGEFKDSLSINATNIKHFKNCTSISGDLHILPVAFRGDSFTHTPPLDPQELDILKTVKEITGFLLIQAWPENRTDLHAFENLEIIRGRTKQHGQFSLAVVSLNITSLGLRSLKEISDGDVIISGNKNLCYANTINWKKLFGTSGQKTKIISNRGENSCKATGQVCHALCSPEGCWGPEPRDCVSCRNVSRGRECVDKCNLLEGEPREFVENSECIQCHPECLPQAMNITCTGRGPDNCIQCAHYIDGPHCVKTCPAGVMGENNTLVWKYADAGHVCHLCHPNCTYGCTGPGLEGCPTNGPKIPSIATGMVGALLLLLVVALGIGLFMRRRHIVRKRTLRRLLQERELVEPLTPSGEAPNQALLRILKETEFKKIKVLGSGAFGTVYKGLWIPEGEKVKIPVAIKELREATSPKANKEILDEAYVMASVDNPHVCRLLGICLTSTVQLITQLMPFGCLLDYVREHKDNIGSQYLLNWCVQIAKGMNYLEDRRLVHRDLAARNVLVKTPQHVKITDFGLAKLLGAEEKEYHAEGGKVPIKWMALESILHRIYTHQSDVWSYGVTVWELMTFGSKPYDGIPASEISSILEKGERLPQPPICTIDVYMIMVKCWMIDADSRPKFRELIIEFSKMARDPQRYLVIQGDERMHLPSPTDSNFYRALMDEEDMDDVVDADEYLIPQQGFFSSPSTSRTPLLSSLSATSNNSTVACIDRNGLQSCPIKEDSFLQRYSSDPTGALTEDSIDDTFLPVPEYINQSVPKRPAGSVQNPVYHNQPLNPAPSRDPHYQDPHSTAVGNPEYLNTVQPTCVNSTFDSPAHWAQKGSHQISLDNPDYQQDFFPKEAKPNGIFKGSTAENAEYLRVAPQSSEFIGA
Chain of Follistatin-related protein 3 (Homo sapiens) (O95633 whole entry, looked up): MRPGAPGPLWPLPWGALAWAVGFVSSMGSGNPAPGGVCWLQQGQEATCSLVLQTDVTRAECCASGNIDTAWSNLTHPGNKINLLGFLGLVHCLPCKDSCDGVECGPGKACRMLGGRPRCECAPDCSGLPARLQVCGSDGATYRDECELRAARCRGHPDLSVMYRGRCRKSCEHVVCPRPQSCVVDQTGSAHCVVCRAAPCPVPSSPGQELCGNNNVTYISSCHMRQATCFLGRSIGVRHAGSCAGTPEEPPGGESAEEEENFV

Turning to `C#CCCCON=C1[C@H]2CCn3c(=O)n(-c4ccccc4)c(=O)n3[C@H]2[C@H](O)[C@@H]2O[C@H]12`, the composite z-score in assay [1] was 0.192; in assay [5], 0.463; in assay [7], -0.202; in assay [8] it was 0.422; in assay [9] it was 0.496; in assay [10] it was -0.0938. Besides, the composite z-score in assay [11] is 0.164; in [12], 0.238; in assay [13], -0.615; in [15], 0.291; in [16], 0.621; in [17], 0.537. Further, the composite z-score was determined as 0.725 in assay [18], 0.521 in [19] and 0.127 in assay [20]. Moreover, the z-score is -1.65 (inactive) in [2]; -0.813 (inactive) in assay [3]; -0.864 (inactive) in assay [4]; -0.623 (inactive) in assay [6]; -1.65 (inactive) in assay [14].
Regarding `CO[C@H]1COC(=O)CC=C[C@H](C)COC(=O)[C@@H](C)NC(=O)CC=C[C@@H]1C`, the composite z-score in [1] is 1.53; in assay [5] it was -1.13; in assay [7], -0.289; in [8] it was 1.88; in [9] it was -0.222; in assay [10] it was -0.0606. The composite z-score in assay [11] was 1.56; in assay [12], -0.335; in [13], -1.42; in [15], 0.337; in assay [16], 0.913; in assay [17], 1.32. Besides, the composite z-score was 1.47 in assay [18], 1.65 in assay [19] and 0.872 in assay [20]. Moreover, the z-score was -0.78 (inactive) in assay [2]; -0.809 (inactive) in [3]; -1.18 (inactive) in assay [4]; 0.0007 (inactive) in assay [6]; -1.31 (inactive) in assay [14].
For the molecule `Cn1c(=O)n2n(c1=O)[C@H]1[C@H](O)[C@@H]3O[C@@H]3C(=O)[C@H]1CC2`, the composite z-score in assay [1] is -0.261; in assay [5] it was 0.485; in assay [7], -0.13; in assay [8] it was 0.457; in [9] it was 0.557; in assay [10] it was -0.0508. Also, the composite z-score in [11] is 0.269; in [12], -0.0838; in assay [13] it was -0.512; in assay [15] it was 0.946; in assay [16] it was 0.778; in assay [17], 0.531. Further, the composite z-score stood at 0.534 in [18], 0.408 in assay [19] and 0.0134 in assay [20]. For the same molecule, the z-score was 0.954 (inactive) in [2]; 0.595 (inactive) in assay [3]; 0.672 (inactive) in assay [4]; 0.442 (inactive) in [6]; -0.515 (inactive) in [14].
Consider `CC(=O)Nc1ccc([C@@H]2N[C@H](C(=O)O)CC[C@H]2C)cc1`, for which the composite z-score in [1] was 0.0579; in assay [5] it was 0.184; in assay [7], -0.139; in assay [8], 0.399; in [9] it was 0.626; in assay [10], -0.0493. Further, the composite z-score was 0.136 in assay [11]; -0.108 in assay [12]; -0.401 in assay [13]; 0.32 in assay [15]; 0.461 in assay [16]; 0.546 in assay [17]. The composite z-score in assay [18] stood at 0.409; in [19] it was 0.444; in [20], 0.133. Further, the z-score in [2] is 0.216 (inactive); in assay [3], -0.228 (inactive); in [4], 0.634 (inactive); in [6] it was 0.622 (inactive); in assay [14] it was 0.303 (inactive).
Take `CC(C)=CCCC(C)=CCON=C1C[C@@H](O)[C@@H](O)[C@@H]2[C@@H]3C(=O)N(C[C@@H]4CCCO4)C(=O)[C@@H]3CC[C@H]12`: the composite z-score in assay [1] is 1.56; in [5], 1.39; in [7], -0.111; in assay [8], 0.987; in assay [9], 1.08; in assay [10] it was 0.122. The composite z-score in assay [11] was 0.346; in assay [12], -0.257; in [13], -0.762; in assay [15], 1.37; in [16] it was 1.25; in [17], 1.29. Moreover, the composite z-score in assay [18] came out at 1.39; in [19] it was 1.46; in assay [20], 1. The z-score was 0.46 (inactive) in assay [2]; 0.948 (inactive) in [3]; 0.036 (inactive) in [4]; 0.362 (inactive) in assay [6]; 0.91 (inactive) in [14].
